An excerpt weighted towards active compounds, which were near 1.6% of everything screened.
KCNQ2 pot – potentiators of rat KCNQ2 potassium channel; hit rate 0.54% among 310,000; O88943; CHO-K1 KCNQ2, FluxOR thallium flux fluorescence; active compounds read high; B-score at 10 µM;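 active means fluorescence ratio B-score at least 3 SD of library B-scores, with initial fluorescence B-score within 3 of them, cut at about 5.3 in these data; same plate scores as AID 2156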;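 further: B-score of peak minus minimum over baseline fluorescence ratio after K+ and Tl+ stimulus; positive B-score means potentiation of KCNQ2 with more thallium influx and brighter signal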
KCNQ2 inh – blocks the rat KCNQ2 potassium channel | CHO-K1 KCNQ2, FluxOR thallium flux, 20 min; active compounds read low | B-score at 10 µM | hit rate 1.1% among 310,000 | AID 2156;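 active means fluorescence ratio B-score at most minus 3 library SDs, with starting brightness B-score within 2 library SDs, cut at about -5.5 in these data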
Active calls of the source: *; i = inactive; x = no result shown.

SMILES	KCNQ2 pot	KCNQ2 inh
CCCCCN(C(=O)CCC(=O)OCC(=O)N(C)Cc1ccc(C)cc1)c1c(N)n(CCCC)c(=O)[nH]c1=O	x	i
CC1=CC(C)(C)N2C(=O)C3(NCCc4c3[nH]c3ccccc43)c3cc(C)cc1c32 (configuration not stated)	x	i
CC(CCc1ccccc1)NC(=O)CN1CCc2ccccc2C1 (configuration not stated)	-5.8	-5.8*
Cc1ccc(C(=O)N/C(=C\c2ccccc2)C(=O)NCCN2CCOCC2)cc1	x	i
COc1ccc(CCNC(=O)CCS(=O)(=O)c2ccc3c(c2)NC(=O)CO3)cc1OC	1.1	i
CC(=O)Nc1ccc(N(C(=O)c2ccccn2)C(C(=O)NC2CCCCC2)c2ccc(F)cc2)cc1 (configuration not stated)	x	i
COc1cc(C=O)ccc1OCC(=O)Nc1cccc(S(=O)(=O)N(C)c2ccccc2)c1	-8.3	-8.3*
COc1ccc(OCCNC(=S)Nc2cccc3ccccc23)cc1	-6.2	-6.2*
CN(Cc1ccccc1)c1nc2c(c(=O)n(C)c(=O)n2C)n1CCCc1ccccc1	-7.9	-7.9*
Cc1cccnc1Nc1nc(-c2ccc(F)cc2)cs1	-7.2	-7.2*
C=CCN1C(=O)c2ccc(C(=O)N(CC)CC(=O)Nc3ccc(OC)cc3)cc2C1=O	0.14	i
Cc1ccc(NC(=O)CN2C(=O)NC3(CCCc4ccccc43)C2=O)cc1S(=O)(=O)N1CCOCC1 (configuration not stated)	x	i
COc1ccc(N(C)C(=O)CCC(=O)Nc2ccc3nc(N4CCOCC4)cc(C)c3c2)c(OC)c1	-7.8	-7.8*
C/C(=N\NC(=O)c1ccc(Br)o1)c1cc2c(cc1NC(=O)CCC(=O)O)OCO2	x	i
CC(C)C(=O)NC(=S)N(Cc1ccccc1)Cc1ccccc1	x	i
C=CCN(c1cccc(C(F)(F)F)c1)S(=O)(=O)c1cccc(C(=O)OCC(=O)Nc2ccccc2)c1	7.5*	i
CCOC(=O)C1=C(C)NC(C)=C(C(=O)OC)C1c1cccc([N+](=O)[O-])c1 (configuration not stated)	x	i
Cc1cc2c(cc3c(=O)n(CC(=O)NCCCN4CC(C)CC(C)C4)ncn32)s1 (configuration not stated)	2.6	i
O=C(O)c1ccc(NC(=S)NC(=O)c2cccc(COc3ccccc3)c2)cc1	x	i
CCc1nc(-n2[nH]c(=O)c3ccccc3c2=O)c2c3c(sc2n1)CCCC3	x	i
Cc1ccc(-n2ccn(CC(=O)NCCc3ccccc3)c(=O)c2=O)cc1C	0.51	i
COc1cc(C(=O)N(C)CCOc2ccccc2)ccc1OCC(=O)Nc1cccc(C(F)(F)F)c1	-6.7	-6.7*
CCn1c(O)c(N=NC(=O)CNC(=O)c2ccco2)c2ccccc21	2.6	i
CCOC(=O)C(C)Sc1ncc(OC)c(Sc2ccc(Cl)cc2)n1 (configuration not stated)	-8	-8*
Cc1csc(N2CCCC2c2nc3cc(Cl)c(N4CCCCC4)cc3n2CCOCCO)n1 (configuration not stated)	1.4	i
SMILES	KCNQ2 pot	KCNQ2 inh
Cc1cc(C)n2nc(NCc3cccc(Br)c3)nc2n1	-6.7	-6.7*
CCN(CC)C(=O)c1sc2nc(-c3cccs3)cc(-c3ccc(Cl)cc3)c2c1N	-6.9	-6.9*
Cc1cc(Cl)ccc1OCC(=O)NCCC(=O)O	1	i
Cc1ccc(NC(=O)CSc2nnc(CSc3nc(C)cc(C)n3)n2Cc2ccco2)c(C)c1	-6.7	-6.7*
CC(=O)c1ccc(NC(=O)c2ccc(CSc3ccccc3)o2)cc1	1.1	i
C=CCN(c1cccc(C(F)(F)F)c1)S(=O)(=O)c1cccc(C(=O)OCC(=O)NC)c1	1.6	i
CC(OC(=O)CN1C(=O)NC2(CCCC2)C1=O)C(=O)Nc1cccc(Cl)c1 (configuration not stated)	0.61	i
O=C(O)Cn1c(=O)c2c3c(sc2n(Cc2ccccc2F)c1=O)CCCC3	-6.2	-6.2*
O=C(NCc1ccc2c(c1)OCO2)NC12CC3CC(CC(C3)C1)C2	25*	i
Fc1ccc2[nH]c3c(NCc4ccccc4)ncnc3c2c1	x	i
O=C(CSc1ccc(Br)cc1)Nc1ccccc1N1CCOCC1	x	i
Cc1ccc(-n2cc(CNCCCn3cccn3)c(-c3cccc(C)c3)n2)cc1	x	i
CCN1CCN(C(=O)CSCc2nc(-c3ccc(OC)c(OC)c3)oc2C)CC1	x	i
O=C(O)c1cn(Cc2ccccc2)nc1-c1cccnc1	x	i
COc1ccc(-c2ccnc(SCC(=O)c3ccc(OC)c(OC)c3)n2)cc1	1.5	i
COc1cccc(CNn2cnnc2)c1O	-5.6	-5.6*
Cc1ccc(-c2nnc(SCC(=O)N/N=C/c3ccc(C(=O)O)cc3)n2C2CCCCC2)cc1	1.2	i
COc1cccc(NC(=O)Cn2cc3c(n2)CCCCC3)c1	-6.5	-6.5*
O=C(NCc1cccnc1)/C(=C\c1ccc(-c2ccc(Br)cc2)o1)S(=O)(=O)c1ccccc1	x	i
COc1cc(/C=C(\C#N)C(=O)N2CCOCC2)cc(Br)c1O	x	i
Cc1c(N=Cc2cc(Br)cc(Br)c2O)cccc1C(=O)O	9.5*	i

Compound activity: PubChem, Johns Hopkins Ion Channel Center
